Experimental findings from PubChem BioAssay (NCATS) are described below.

The target of test [1] is Galactokinase (Homo sapiens) (UniProt P51570). Briefly: qHTS Validation Assay for Inhibitors of Human Galactokinase (GALK) (AID 493189). Also: 0% is about no effect. A digest of the protocol:
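GALK (5 nM) with 35 uM ATP and 100 uM galactose in HEPES pH 8.0 with MgCl2, NaCl, DTT and BSA. Reaction ran 1 h at room temperature. Residual ATP read by Kinase-Glo Plus luminescence.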

Test [2] in a line: Validation screen for small molecules that induce DNA re-replication in SW480 colon adenocarcinoma cells (AID 504364). Also: 0% is about no effect. Put shortly: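 Cells are treated 48 hr with test compound, stained 40 min with Hoechst at 37 C, and scanned for nuclear fluorescence; compounds inducing re-replication increase nuclei with elevated intensity.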
Test [3] addresses Peptidyl-prolyl cis-trans isomerase NIMA-interacting 1 (Homo sapiens) (UniProt Q13526). The test is described as follows: qHTS Validation Assay to Find Inhibitors of Pin1 (AID 504536; active = well fitted inhibition curve with a large enough effect in the polarisation, with a control signal flat, not every such curve was filed as active; the % refers to the polarisation;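 also: 0% = full Pin1 enzyme wells and -100% = no-enzyme wells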). A digest of the protocol:
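Fluorescence polarization competition: compounds (titration) displace HiFluor-488-labeled Pin1-1b peptide from Pin1 (0.3 uM final) in pH 7.5 HEPES buffer with DTT, 10 min at room temperature; %Activity normalized to no-enzyme wells, curves fitted.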

Test [4] concerns the target Phosphoglycerate kinase, glycosomal (Trypanosoma brucei brucei) (UniProt P07378). The test is described as follows: qHTS Validation Assay to Find Inhibitors of Phosphoglycerate Kinase (AID 504547).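 Also: control wells lack PGK and mark full inhibition.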 A digest of the protocol:
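Inhibition of the enzyme is judged by a Kinase-Glo Plus luminescent signal following a one-hour incubation at room temperature. Because 1,3-BPG is unstable, it is made in situ by GAPDH at 100nM final; no-PGK wells define the baseline.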

For test [5], the target named is phosphoglycerate mutase (Leishmania major) (UniProt Q4Q090). Briefly: qHTS Validation Assay to Find Inhibitors of Phosphoglycerate Mutase (AID 504548).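 Also: end-point luminescence from Kinase-GloPlus after the PGAM reaction; series mostly up to about 58 µM; % is scaled to controls: 0 for no effect and ±100 for the full control effect.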 Put shortly: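 Inhibition of L. major PGAM was assessed by Kinase-GloPlus luminescence following a 45-minute room-temperature reaction with enzyme at 1.25nM final.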
Test [6] deals with Ubiquitin carboxyl-terminal hydrolase 1 (Homo sapiens) (UniProt O94782). Briefly: Inhibitors of USP1/UAF1: Pilot qHTS (AID 504865). Also: nearly all actives have a fitted effect of over 35% in size. Also: potency is read from the fitted curve at half-maximal effect. A digest of the protocol:
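USP1/UAF1 complex at 1 nM preincubated 15 min at room temperature with compound, then Ub-Rho substrate added at 150 nM final. Fluorescence (480/540 nm) read kinetically in 50 mM HEPES pH 7.8, 0.5 mM EDTA, 1 mM TCEP, 0.1 mg/ml BSA, 0.01% Tween-20.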

A short description of test [7]: qHTS for Inhibitors of ATXN expression: Validation of Cytotoxic Assay (AID 588349).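 Also: cells exposed to compound for 72 hr.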 Also: potency is read from the fitted curve at half-maximal effect. Put shortly:
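HEK293, compound dose series, 72 hr / 37 degrees C; viability via CellTiter Glo (intracellular ATP).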

Test [8] is described as follows: qHTS for Inhibitors of ATXN expression: Validation (AID 588378). Also: nearly all actives have a fitted effect of over 75% in size. Also: potency is read from the fitted curve at half-maximal effect. Put shortly:
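HEK293 cells carrying ATXN2-firefly luciferase reporter, treated with compound 24 h at 37 °C. Viability read first by CellTiter-Fluor (405/525 nm), then reporter expression by Bright-Glo luminescence; controls were a known ATXN2 expression inhibitor and a luciferase inhibitor.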

In test [9] the target is Vitamin D3 receptor (Homo sapiens) (UniProt P11473). The test is described as follows: qHTS assay for small molecule antagonists of vitamin D receptor signaling (AID 588541; calls by dose curve;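 also: receptor activated by calcitriol during compound treatment; series mostly up to about 77 µM; % is scaled to controls: 0 for no effect and ±100 for the full control effect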). A digest of the protocol: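 Antagonist-mode beta-lactamase reporter assay: HEK293T VDR-UAS-bla cells were exposed to titrated compound alongside 1-alpha,25-dihydroxyvitamin D3 at 3 nM final for 16 h. Values were normalized to the 50 nM agonist control and DMSO basal, with IC50 and efficacy from Hill equation fits.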

The target of test [10] is Estrogen receptor (Homo sapiens) (UniProt P03372). Briefly: qHTS assay for small molecule antagonists of estrogen receptor alpha signaling (AID 588513; active = well fitted curve in the direction sought with a large enough effect in the signal ratio, with a control signal flat, not every such curve was filed as active; the % refers to the signal ratio; also: % is scaled to controls: 0 for no effect and ±100 for the full control effect). A digest of the protocol:
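ER-alpha-UAS-bla GripTite HEK 293 cells in 2% charcoal/dextran-treated FBS medium; compounds titrated (1:2, duplicate), then stimulated with 0.5 nM 17-beta-estradiol for 18 h at 37C. CCF4 beta-lactamase fluorescence; Hill-fit IC50 and efficacy.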

The target in test [11] is Bile acid receptor (Homo sapiens) (UniProt Q96RI1). The test is described as follows: qHTS assay for small molecule antagonists of farnesoid X receptor signaling (AID 588526; calls by dose curve; also: % is scaled to controls: 0 for no effect and ±100 for the full control effect). A digest of the protocol:
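Beta-lactamase reporter antagonist mode: HEK293T FXR-UAS-bla cells, titrated compound, CDCA stimulation, 16 h 37 C, CCF4 dye 2 h RT. Data normalized to CDCA 50 uM and DMSO; Hill-fit IC50.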

The target of test [12] is Peroxisome proliferator-activated receptor gamma (Homo sapiens) (UniProt P37231). The test is described as follows: qHTS assay for small molecule agonists of peroxisome proliferator-activated receptor gamma signaling (AID 588536; active = well fitted curve in the direction sought with a large enough effect in the signal ratio, with a control signal flat, not every such curve was filed as active; the % refers to the signal ratio;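 also: 0% = DMSO basal wells and 100% = rosiglitazone at 2 µM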). A digest of the protocol: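 HEK293 UAS-bla reporter line, 1% charcoal/dextran FBS; titration, 16 h, 37 C; CCF4 loading 2 h RT; fluorescence 460/530 nm. Normalized to rosiglitazone 2 uM = 100%, DMSO = 0%.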

For test [13] the target is unchanged. Briefly: qHTS assay for small molecule antagonists of peroxisome proliferator-activated receptor gamma signaling (AID 588537; active = well fitted inhibition curve with a large enough effect in the signal ratio, with a control signal flat, not every such curve was filed as active; the % refers to the signal ratio;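 also: reporter cells co-stimulated with 50 nM rosiglitazone agonist during compound treatment; % of control where 0% means no effect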). Put shortly:
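Inhibitors of agonist-stimulated UAS-bla reporter activity were sought in HEK293 cells; rosiglitazone (50 nM) defined full signal and DMSO baseline. Curves fitted to Hill model gave IC50 and efficacy.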

Test [14] deals with Vitamin D3 receptor (Homo sapiens) (UniProt P11473). The test is described as follows: qHTS assay for small molecule agonists of vitamin D receptor signaling (AID 588543; calls by dose curve;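 also: 0% = DMSO basal and 100% = reference agonist control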). Put shortly:
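VDR-UAS-bla HEK293T cells, 2000/well, 2% charcoal-stripped FBS; compound titration 16 h at 37 C; CCF4 beta-lactamase ratio read. Normalized to 50 nM 1-alpha,25-dihydroxyvitamin D3 (100%) and DMSO; Hill fit gives EC50, efficacy.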

Test [15] has as its target Glucocorticoid receptor (Homo sapiens) (UniProt P04150). The test is described as follows: qHTS assay for small molecule agonists of glucocorticoid receptor signaling (AID 588532; active = well fitted curve in the direction sought with a large enough effect in the signal ratio, with a control signal flat; the % refers to the signal ratio;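 also: 100% = dexamethasone at 0.1 µM and 0% = DMSO only wells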). The following applies: HeLa MMTV-bla, beta-lactamase ratio, agonist, 18 h; stronger effect = higher value; percent of dexamethasone control, DMSO zero. A digest of the protocol: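 Agonist-mode qHTS: GRE-driven beta-lactamase in HeLa cells exposed 18 h to titrated compounds (up to 92 uM), then CCF4 ratio read after 2 h at RT; Hill-fitted EC50, efficacy relative to 0.1 uM dexamethasone.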

The target of test [16] is Androgen receptor (Homo sapiens) (UniProt P10275). The test is described as follows: qHTS assay for small molecule agonists of androgen receptor signaling (AID 588515; active = well fitted curve in the direction sought with a large enough effect in the signal ratio, with a control signal flat; the % refers to the signal ratio; also: % is scaled to controls: 0 for no effect and ±100 for the full control effect). The following applies: AR-UAS-bla HEK293, beta-lactamase ratio, agonist 16 h; stronger effect = higher value. A digest of the protocol: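 EC50 and efficacy came from Hill fits of titrations (up to 92 uM) normalized to 30 nM R1881 as 100% and DMSO as 0%. Compound exposure was 16 h at 37 C on AR-UAS-bla HEK293 cells, with a 405/460/530 nm CCF4 fluorescence read.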

Test [17] has the same target. The test is described as follows: qHTS assay for small molecule antagonists of androgen receptor signaling (AID 588516; active = well fitted curve in the direction sought with a large enough effect in the signal ratio, with a control signal flat, not every such curve was filed as active; the % refers to the signal ratio; also: % is scaled to controls: 0 for no effect and ±100 for the full control effect). Put shortly:
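AR-UAS-bla GripTite HEK 293 cells (2000/well) treated with compound titrations plus 10 nM R1881 for 16 h at 37C. Beta-lactamase read by CCF4 FRET (460/530 nm); IC50 from Hill fits, normalized to R1881 and DMSO control wells.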

For test [18], the target named is Glucocorticoid receptor (Homo sapiens) (UniProt P04150). Briefly: qHTS assay for small molecule antagonists of glucocorticoid receptor signaling (AID 588533; active = well fitted inhibition curve with a large enough effect in the signal ratio, with a control signal flat, not every such curve was filed as active; the % refers to the signal ratio). A digest of the protocol: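 Antagonist-mode qHTS: compound titrations added to GRE-bla HeLa cells, then dexamethasone 2 nM final; 18 h, 37 C. CCF4 FRET fluorescence normalized to dexamethasone and DMSO; IC50 from Hill fit.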

A short description of test [19]: qHTS assay for small molecule antagonists of peroxisome proliferator-activated receptor delta signaling (AID 588535).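 Also: cells co-treated with a PPAR-delta agonist as stimulator during compound exposure.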 The following applies: HEK293T PPARd-UAS-bla, beta-lactamase FRET ratio, 18 h; 460 nm channel. A digest of the protocol:
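Cell-based beta-lactamase assay in antagonist mode: 4000 HEK293T PPAR-delta-UAS-bla cells per well, 5 hr preincubation then 18 hr compound incubation at 37 C. IC50 obtained by Hill equation fitting.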

Inconclusive results are not listed. Active and inactive are the calls of the source. Unless noted, calls follow the shape of the dose curve; as a rule, active = well fitted curve in the direction sought with a large enough effect; inconclusive = small, poorly fitted or top-dose-only effect, or another doubt; inactive = no such curve, though single readings can be large; an effect the other way counts as inactive or inconclusive.

Chain of Peptidyl-prolyl cis-trans isomerase NIMA-interacting 1 (Homo sapiens) (Q13526 whole entry, looked up): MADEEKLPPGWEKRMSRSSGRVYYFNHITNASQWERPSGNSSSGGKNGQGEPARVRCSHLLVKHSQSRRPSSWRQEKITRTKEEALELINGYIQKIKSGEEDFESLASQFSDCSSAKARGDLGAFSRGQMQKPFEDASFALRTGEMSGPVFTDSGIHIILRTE
Chain of Ubiquitin carboxyl-terminal hydrolase 1 (Homo sapiens) (O94782 whole entry, looked up): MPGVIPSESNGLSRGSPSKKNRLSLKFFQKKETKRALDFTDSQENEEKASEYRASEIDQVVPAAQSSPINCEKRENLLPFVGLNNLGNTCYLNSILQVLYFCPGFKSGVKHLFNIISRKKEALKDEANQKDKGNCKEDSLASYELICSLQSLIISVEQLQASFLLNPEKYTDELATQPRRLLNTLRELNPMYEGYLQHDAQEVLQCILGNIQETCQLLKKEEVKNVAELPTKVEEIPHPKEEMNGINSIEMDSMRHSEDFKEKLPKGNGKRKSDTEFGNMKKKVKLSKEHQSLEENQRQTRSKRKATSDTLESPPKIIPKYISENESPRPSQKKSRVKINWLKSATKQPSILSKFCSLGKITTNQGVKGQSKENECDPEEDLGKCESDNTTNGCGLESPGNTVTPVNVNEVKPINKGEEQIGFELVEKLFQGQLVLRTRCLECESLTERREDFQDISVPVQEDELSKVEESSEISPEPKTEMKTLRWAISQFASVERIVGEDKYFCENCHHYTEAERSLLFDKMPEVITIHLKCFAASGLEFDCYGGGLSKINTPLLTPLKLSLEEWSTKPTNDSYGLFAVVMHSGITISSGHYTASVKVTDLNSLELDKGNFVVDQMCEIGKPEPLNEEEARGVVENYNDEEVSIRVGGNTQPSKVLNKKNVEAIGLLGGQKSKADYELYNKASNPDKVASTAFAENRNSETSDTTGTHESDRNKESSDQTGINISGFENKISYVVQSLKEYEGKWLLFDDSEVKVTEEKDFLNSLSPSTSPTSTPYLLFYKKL
Chain of Vitamin D3 receptor (Homo sapiens) (P11473 whole entry, looked up): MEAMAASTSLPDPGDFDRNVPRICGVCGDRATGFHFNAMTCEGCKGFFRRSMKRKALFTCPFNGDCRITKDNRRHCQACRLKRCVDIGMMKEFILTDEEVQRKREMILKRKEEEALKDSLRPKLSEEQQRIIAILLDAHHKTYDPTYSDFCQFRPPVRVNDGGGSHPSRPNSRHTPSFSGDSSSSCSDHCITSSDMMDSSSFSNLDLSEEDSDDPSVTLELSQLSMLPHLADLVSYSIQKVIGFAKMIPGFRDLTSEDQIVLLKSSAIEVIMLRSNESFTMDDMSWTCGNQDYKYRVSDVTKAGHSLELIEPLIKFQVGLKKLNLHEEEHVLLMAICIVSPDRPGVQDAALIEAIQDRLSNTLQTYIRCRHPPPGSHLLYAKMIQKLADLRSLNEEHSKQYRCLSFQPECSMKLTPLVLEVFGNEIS
Chain of Bile acid receptor (Homo sapiens) (Q96RI1 whole entry, looked up): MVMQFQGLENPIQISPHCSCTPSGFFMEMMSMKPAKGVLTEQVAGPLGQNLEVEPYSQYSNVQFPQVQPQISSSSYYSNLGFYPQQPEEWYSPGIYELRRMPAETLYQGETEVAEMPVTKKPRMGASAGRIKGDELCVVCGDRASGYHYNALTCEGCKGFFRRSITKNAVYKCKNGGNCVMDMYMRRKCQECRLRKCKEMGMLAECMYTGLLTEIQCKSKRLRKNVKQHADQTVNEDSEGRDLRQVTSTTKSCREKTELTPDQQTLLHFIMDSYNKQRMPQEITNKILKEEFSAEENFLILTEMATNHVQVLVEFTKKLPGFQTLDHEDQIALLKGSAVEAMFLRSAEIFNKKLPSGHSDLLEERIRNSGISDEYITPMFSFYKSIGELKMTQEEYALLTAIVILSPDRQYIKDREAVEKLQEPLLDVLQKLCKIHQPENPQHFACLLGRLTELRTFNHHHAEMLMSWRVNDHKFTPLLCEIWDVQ
Chain of Phosphoglycerate kinase, glycosomal (Trypanosoma brucei brucei) (P07378 whole entry, looked up): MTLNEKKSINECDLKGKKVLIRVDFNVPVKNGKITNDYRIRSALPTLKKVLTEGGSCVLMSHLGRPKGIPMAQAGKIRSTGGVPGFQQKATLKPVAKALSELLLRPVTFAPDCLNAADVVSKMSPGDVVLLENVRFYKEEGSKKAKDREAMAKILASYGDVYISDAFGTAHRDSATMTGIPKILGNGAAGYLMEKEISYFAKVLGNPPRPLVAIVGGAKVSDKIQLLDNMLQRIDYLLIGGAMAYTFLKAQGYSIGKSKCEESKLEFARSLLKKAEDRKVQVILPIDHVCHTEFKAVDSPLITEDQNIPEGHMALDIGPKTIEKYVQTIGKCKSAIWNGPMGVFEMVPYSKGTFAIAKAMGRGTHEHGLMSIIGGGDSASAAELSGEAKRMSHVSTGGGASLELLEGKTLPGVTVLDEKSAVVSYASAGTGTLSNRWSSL
Chain of Glucocorticoid receptor (Homo sapiens) (P04150 whole entry, looked up): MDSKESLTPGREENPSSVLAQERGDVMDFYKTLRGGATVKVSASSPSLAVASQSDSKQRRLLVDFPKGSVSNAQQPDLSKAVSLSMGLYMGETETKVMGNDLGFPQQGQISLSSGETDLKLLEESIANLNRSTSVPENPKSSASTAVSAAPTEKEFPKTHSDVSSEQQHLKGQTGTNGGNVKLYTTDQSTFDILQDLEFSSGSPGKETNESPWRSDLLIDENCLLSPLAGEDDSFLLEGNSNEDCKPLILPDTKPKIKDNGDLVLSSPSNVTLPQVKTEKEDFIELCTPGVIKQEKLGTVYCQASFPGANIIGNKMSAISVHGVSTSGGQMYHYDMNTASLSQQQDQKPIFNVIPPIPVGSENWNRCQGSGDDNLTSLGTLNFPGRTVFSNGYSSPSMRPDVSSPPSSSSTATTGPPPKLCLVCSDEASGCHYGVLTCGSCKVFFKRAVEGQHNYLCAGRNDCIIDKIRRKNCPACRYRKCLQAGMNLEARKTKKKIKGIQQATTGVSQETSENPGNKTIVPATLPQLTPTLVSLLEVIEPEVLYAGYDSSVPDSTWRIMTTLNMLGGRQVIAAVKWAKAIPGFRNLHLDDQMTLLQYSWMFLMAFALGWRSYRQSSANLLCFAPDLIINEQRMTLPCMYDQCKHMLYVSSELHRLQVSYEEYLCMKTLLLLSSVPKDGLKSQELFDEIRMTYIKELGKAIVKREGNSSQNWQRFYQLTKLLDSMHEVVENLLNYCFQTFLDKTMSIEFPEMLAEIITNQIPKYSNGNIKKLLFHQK
Chain of phosphoglycerate mutase (Leishmania major) (Q4Q090 1-553): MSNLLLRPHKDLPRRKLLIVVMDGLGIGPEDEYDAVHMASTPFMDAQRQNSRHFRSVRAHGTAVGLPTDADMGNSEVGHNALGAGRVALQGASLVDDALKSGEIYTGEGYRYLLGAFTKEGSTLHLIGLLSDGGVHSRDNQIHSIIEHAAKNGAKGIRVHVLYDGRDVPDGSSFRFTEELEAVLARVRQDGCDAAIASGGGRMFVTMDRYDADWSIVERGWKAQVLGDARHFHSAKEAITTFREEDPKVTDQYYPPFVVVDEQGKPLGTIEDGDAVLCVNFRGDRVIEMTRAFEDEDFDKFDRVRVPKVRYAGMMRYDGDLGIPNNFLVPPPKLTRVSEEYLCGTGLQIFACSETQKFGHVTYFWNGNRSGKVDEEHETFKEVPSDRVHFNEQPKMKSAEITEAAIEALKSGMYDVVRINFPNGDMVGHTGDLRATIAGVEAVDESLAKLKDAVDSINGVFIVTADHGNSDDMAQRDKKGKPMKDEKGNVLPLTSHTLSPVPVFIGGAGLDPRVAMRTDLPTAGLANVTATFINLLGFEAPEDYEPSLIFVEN
Chain of Estrogen receptor (Homo sapiens) (P03372 whole entry, looked up): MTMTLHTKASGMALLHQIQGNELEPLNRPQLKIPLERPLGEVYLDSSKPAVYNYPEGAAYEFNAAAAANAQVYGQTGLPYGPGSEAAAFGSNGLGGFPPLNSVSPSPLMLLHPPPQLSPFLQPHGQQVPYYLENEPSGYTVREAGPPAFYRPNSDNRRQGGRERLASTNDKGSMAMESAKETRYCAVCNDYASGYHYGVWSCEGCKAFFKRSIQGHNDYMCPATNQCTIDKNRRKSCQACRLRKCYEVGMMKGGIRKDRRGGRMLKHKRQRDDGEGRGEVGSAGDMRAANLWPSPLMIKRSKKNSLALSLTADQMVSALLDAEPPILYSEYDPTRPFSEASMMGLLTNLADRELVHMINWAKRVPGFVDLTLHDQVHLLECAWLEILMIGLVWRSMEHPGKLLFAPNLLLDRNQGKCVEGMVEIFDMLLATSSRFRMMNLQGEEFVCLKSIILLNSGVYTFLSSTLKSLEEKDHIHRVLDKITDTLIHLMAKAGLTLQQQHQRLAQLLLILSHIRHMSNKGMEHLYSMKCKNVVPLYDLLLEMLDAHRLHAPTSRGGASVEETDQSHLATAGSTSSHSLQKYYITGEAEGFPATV
Chain of Peroxisome proliferator-activated receptor gamma (Homo sapiens) (P37231 whole entry, looked up): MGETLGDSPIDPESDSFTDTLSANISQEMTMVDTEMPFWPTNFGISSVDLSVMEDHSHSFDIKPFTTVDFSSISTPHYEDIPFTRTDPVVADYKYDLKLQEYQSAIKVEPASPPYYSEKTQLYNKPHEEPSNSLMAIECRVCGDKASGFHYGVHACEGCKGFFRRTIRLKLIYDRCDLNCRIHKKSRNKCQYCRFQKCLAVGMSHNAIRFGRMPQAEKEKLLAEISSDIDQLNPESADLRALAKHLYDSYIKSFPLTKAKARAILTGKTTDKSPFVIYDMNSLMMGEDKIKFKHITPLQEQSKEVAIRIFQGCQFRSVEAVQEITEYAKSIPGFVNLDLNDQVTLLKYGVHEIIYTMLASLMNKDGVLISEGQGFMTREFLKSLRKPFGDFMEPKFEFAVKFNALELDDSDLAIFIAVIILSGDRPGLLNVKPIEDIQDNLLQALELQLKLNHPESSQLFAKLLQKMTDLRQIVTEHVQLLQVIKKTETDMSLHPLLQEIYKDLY

In the case of `NC(N)=Nc1nc(CSCC/C(N)=N/S(N)(=O)=O)cs1`, the compound was classed as inactive in [1], in test [2], in test [3], in [4] and in test [5]. Further, the Potency result in [6], in [7] and in test [8] was “inactive” each time.

In the case of `CCCCCN(C)CCC(O)(P(=O)(O)O)P(=O)(O)O`, the compound was called inactive in test [3], in test [4] and in test [5]. The Potency result in [6], in test [7] and in [8] was “inactive” in each case.

Regarding `Clc1ccc(C(c2ccc(Cl)cc2)n2cc[n+](CC(OCc3ccc(Cl)cc3Cl)c3ccc(Cl)cc3Cl)c2)cc1` (stereo not given), the call in test [3], in [4] and in [5] was inactive.

For the compound `COc1ccc(C2Sc3ccccc3N(CCN(C)C)C(=O)C2OC(C)=O)cc1` (stereo not given), in [6], the Potency result is “inactive”.

For `CC(C)[C@H](CO)Nc1nc(Nc2ccc(C(=O)O)c(Cl)c2)c2ncn(C(C)C)c2n1`, the Potency result in test [6] is “inactive”.

Consider `O=C(NCCN1CCOCC1)c1ccc(Cl)cc1`, for which the compound was classed as inactive in [3], in [4] and in test [5]. Further, the Potency result in [6], in [7] and in test [8] was “inactive” in each case.

Take `CC(=O)O[C@]1(C(C)=O)CC[C@H]2[C@@H]3C=C(Cl)C4=CC(=O)[C@@H]5C[C@@H]5[C@]4(C)[C@H]3CC[C@@]21C`: the result in test [3], in test [4], in [5] and in test [9] was inactive. Besides, the Potency result in [6], in test [7] and in [8] was “inactive” in each case.

`Cc1cnc(C(=O)O)c[n+]1[O-]`: in [6], the Potency result was “inactive”.

On to `CCN(CC)CCNC(=O)c1ccc(N)cc1`, for which the compound was classed as inactive in test [1], in [2], in test [4] and in test [5]. For the same compound, the Potency entry in test [7] and in test [8] was “inactive” in each case.

For `CCn1cc(C(=O)O)c(=O)c2ccc(C)nc21`, the compound was called inactive in test [3], in test [4], in test [5], in test [11], in test [12] and in test [9]. Besides, in [14], the call was inactive. Further, the Potency entry in [6], in test [7], in test [8], in [10] and in [13] was “inactive” throughout.

For `O=C(O)c1cc(O)c2c(c1)C(=O)c1cccc(O)c1C2=O`, the Potency result in [10] is “inactive”. The activation in [15] is 1.5% (inactive).

Consider `Nc1ncnc2c1ncn2[C@@H]1O[C@@H](CO)[C@H](O)[C@H]1O`, for which the Potency entry in test [6] was “inactive”.

Consider `O=c1cc(-c2ccccc2)oc2cc(O)cc(O)c12`, for which the Potency entry in test [6] is “inactive”. For the same compound, the activation in test [15] was -10.9% (inactive).

As for `COc1ccc2c3c1OC1C[C@@H](O)C=C[C@@]31CCN(C)C2` (stereo not given in full), the Potency entry in test [6] is “inactive”.

In the case of `C[C@@H](O)[C@H]1C(=O)N2C(C(=O)O)=C(S[C@@H]3CN[C@H](C(=O)N(C)C)C3)[C@H](C)[C@H]12`, in test [6], the Potency entry was “inactive”.

Regarding `CCOC(=O)O[C@]1(C(=O)OCCl)CC[C@@H]2[C@H]3CCC4=CC(=O)C=C[C@]4(C)[C@@H]3[C@@H](O)C[C@@]21C`, the Potency entry in [6] was “inactive”.

As to `CC1(C)CCC2=C(O1)c1ccccc1C(=O)C2=O`, in [5], the call was inactive. The Potency is 5.01 µM (active) in test [6], 22.4 µM (active) in test [7] and 22.4 µM (active) in test [8].

In the case of `CC1(C)O[C@H]2C[C@@H]3[C@H]4CCC5=CC(=O)C=C[C@]5(C)[C@@]4(F)[C@@H](O)C[C@]3(C)[C@]2(C(=O)CO)O1`, in [6], the Potency result was “inactive”.

As to `Cc1cccc(C)c1OCC(C)N` (stereo not given), the outcome in test [2], in test [3], in test [4] and in [5] was inactive. Further, the Potency result in [6], in [7] and in [8] was “inactive” in each case.

As to `COc1ccc(Cc2nccc3cc(OC)c(OC)cc23)cc1OC`, the result in test [3], in test [4] and in [5] was inactive. The Potency entry in [7] and in [8] was “inactive” in each case.

`O=C(O)c1c(Cl)c(Cl)c(Cl)c(Cl)c1-c1c2cc(I)c(=O)c(I)c-2oc2c(I)c(O)c(I)cc12`: in test [6], the Potency is 20 µM (active).

Turning to `O=C(O)c1cc(-c2ccccc2)nc2ccccc12`, the Potency result in [6], in [18] and in test [13] was “inactive” each time. In test [16], the activation was -15.7% (inactive). Moreover, the call in [17], in [11] and in test [14] was inactive. In test [19], the max response turned out to be 54.7%.
